HCV inh = blocks hepatitis C virus | Potency, µM (series often up to 41.8 µM), for inactives: at the top dose activity change, negative = inhibition, actives largely listed as inhibitors | actives 3.4% (n = 340,000) | Huh7.5.1 HCVcc-Cre infection, luciferase reporter, 44 h | AID 651820; active = well fitted inhibition curve with a large enough effect; inconclusive = small, poorly fitted or top-dose-only effect, or another doubt; inactive = no such curve, though single readings can be large or run the other way; also: potency is read from the fitted curve at half-maximal effect
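Antiviral activity was scored by luciferase reporter output from cells infected with HCVcc-Cre (~0.5 moi) in presence of compound, 44 h infection period, cells seeded 1,000/well 4 h prior.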
HCMV inh = inhibitors of human cytomegalovirus | HFF cells, HCMV-luciferase reporter, 72 h; active compounds read low | activity change, negative = inhibition, % at 57.5 µM | actives 4.5% (n = 410,000); in the data active = activity change below about -60%; inconclusive = no clear call, values can overlap the other calls; inactive = above about -39%
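Screen run at 2 compound doses on HFFs infected with reporter HCMV, MOI 1 PFU/cell. Luciferase activity from cell lysates at 72 h post infection gave inhibition relative to buffer-only and Salinomycin wells.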
Vaccinia mCherry = vaccinia inhibition (mCherry reporter); Vaccinia virus mCherry reporter infection, fluorescence; Potency, µM (titrated, usually from 36.5 µM), without a hit: top-dose activity change, negative = inhibition, hits mostly inhibitors; actives 0.63% (n = 310,000); AID 720579; calls by dose curve; tested in A549 cells; also: potency is read from the fitted curve at half-maximal effect; nearly all actives have a fitted effect of over 35% in size
Vaccinia Venus = inhibitors of vaccinia virus (Venus reporter). Vaccinia virus Venus reporter expression, fluorescence. Potency, µM (series often up to 36.5 µM), without a hit: at the top dose activity change, negative = inhibition, usual class: inhibitors. actives 0.46% (n = 330,000); calls by dose curve; tested in A549 cells; also: potency is read from the fitted curve at half-maximal effect; nearly all actives have a fitted effect of over 30% in size
FMDV antiviral = foot and mouth disease virus antiviral activity | FMDV antiviral cell-based qHTS | Potency, µM (series often up to 57.9 µM), for the others: at the top dose activity change, negative = inhibition, hits mostly inhibitors | actives 1.2% (n = 410,000); calls by dose curve; tested in HEK293T cells; also: read-out not given here; potency is read from the fitted curve at half-maximal effect; nearly all actives have a fitted effect of over 45% in size
* = called active by the depositor; i = inactive; u = inconclusive; x = not tested or not shown; [ ] = another dose, or the depositor's remark. Most compounds without a hit are left out; they make up all but 7.3% or so of the library. % is scaled to controls: 0 for no effect and ±100 for the full control effect.

SMILES	HCV inh	HCMV inh	Vaccinia mCherry	Vaccinia Venus	FMDV antiviral
Cc1ccc(NC(=O)C(c2ccccc2)N2CCN(CC(=O)N3CCOCC3)CC2)cc1Cl (centres undefined)	-18%	-18	x	x	35%
C=CCn1c(C(CCCC)CC(O)COCCC)n[nH]c1=S (centres undefined)	-3%	-17	x	x	-21%
CCCn1c(C(O)c2cc(OC)c(OC)c(OC)c2)nc2ccccc21 (centres undefined)	4%	11	x	x	3%
CC(=O)NC(c1ccccc1)c1cc([N+](=O)[O-])c2cccnc2c1O (centres undefined)	u	25	u	u	-19%
OCCCc1nc2n(n1)C(c1ccccc1)C=C(c1ccc(F)cc1)N2 (centres undefined)	11µM*	-37	x	x	-20%
Cc1ccccc1-c1nc(CN2CCC(C(=O)NCCC3=CCCCC3)CC2)c(C)o1	6.3µM*	-4	x	x	-11%
CC(=O)Nc1ccc(S(=O)(=O)N2CC3(C)CC2CC(C)(C)C3)cc1 (centres undefined)	0%	u	-4%	-7%	10%
Cn1c(NCCc2ccncc2)nc2cc(-c3ccccc3)sc2c1=O	x	151	-1%	u	22%
O=C(NCc1ccc2c(c1)OCO2)C(=O)NCC1OCCCN1S(=O)(=O)c1ccc(F)cc1 (centres undefined)	-1%	14	x	x	-10%
CON(C)C(=O)/C=C/[C@@H](CC1CCCC1)NC(=O)C(F)(F)F	x	-14	x	x	x
O=C(O)c1cccc(N2CCCCS2(=O)=O)c1	12%	-100*	-6%	-2%	-11%
CCOc1cc(C#N)c(-n2nnc3c(sc4nc(C)cc(C)c43)c2=O)cc1OCC	x	2	0%	3%	-21%
Cc1cc([N+](=O)[O-])ccc1N	1%	-32	-14%	-14%	7%
Oc1[nH]c2ccc(Br)cc2c1N=NC(=S)N1CCOCC1	11µM*	-100*	x	x	3.2µM*
COc1cccc2c1OCC(C(=O)O)C2 (centres undefined)	-4%	-2	-5%	-3%	-5%
CCCN1CCC(NCc2cn(C)nc2-c2ccc(Oc3ccccc3)cc2)CC1	11µM*	u	x	x	-24%
CCOc1ccc(CCN2C(=S)N([C@@H](Cc3ccc(O)cc3)CN3CCC[C@@H]3CN3C(=S)NC[C@@H]3Cc3ccc(O)cc3)C[C@@H]2Cc2ccc(O)cc2)cc1	x	-26	u	u	-1%
Cc1nc2ccccc2n1CCOc1ccccc1	u	u	-2%	-10%	u
CCOC(=O)C(C(=O)OCC)c1cc(Br)c2noc3c2c1C(=O)c1ccccc1-3	u	-106*	3%[1.46 µM]	118%	25µM*
O=S(=O)(Nc1nccs1)c1ccc(Br)cc1	0%	7	-3%	-5%	42%
COC(=O)C1=CN(Cc2ccccc2)C=C(C(=O)OC)C1c1cc(F)ccc1F	-23%	-23	-14%	-6%	-20%
COc1ccc(C(C)NC(=S)NC2CCCC2)cc1OC (centres undefined)	13%	-33	i	-8%	-9%
CC(=O)Nc1ccc(S(=O)(=O)Nc2nc3ccccc3nc2Nc2ccc3ccccc3c2)cc1	37%	26	-7%	-20%	-3%
CC(NCc1ccccc1O)C12CC3CC(CC(C3)C1)C2 (centres undefined)	-5%	-87*	x	x	u
Cc1[nH]c2ccccc2c1C(=O)c1c(N)[nH]c(C(=O)c2ccccc2)c1-c1ccc(Cl)cc1	x	6	x	x	x
SMILES	HCV inh	HCMV inh	Vaccinia mCherry	Vaccinia Venus	FMDV antiviral
COc1cccc(-c2nc(-c3ccc4c(c3)NC(=O)CO4)cs2)c1	14µM*	2	-5%	-15%	-15%
O=C(Nc1ccc(OC(F)F)c(Cl)c1)Nc1ccc2c(c1)OCO2	18µM*	16	x	x	-9%
Cc1ccc(N(C(=O)CNC(=O)c2ccco2)C(C(=O)NC2CCCC2)c2ccncc2)cc1F (centres undefined)	19%	18	-15%	-1%	-13%
COc1nonc1NC(=O)CSc1nc2ccccc2[nH]1	12%	-64*	-16%	-14%	-13%
O=C(COC(=O)CSc1ccc([N+](=O)[O-])cc1)NCCC1=CCCCC1	31%	0	-13%	-10%	-11%
C=CC[n+]1c(-c2ccc(Cl)cc2Cl)csc1Nc1c(C)n(C)n(-c2ccccc2)c1=O	13µM*	-87*	u	u	u
c1ccc(-c2csc(Nc3cccnc3)n2)nc1	10µM*	54	x	x	45%
COc1cccc(C(=O)NCc2cn3ccccc3n2)c1	x	-25	-11%	-5%	3%
C=C(C)COc1ccc(-c2ncncc2-c2ccccc2)c(O)c1	-19%	-40	-12%	-9%	-4%
O=C1c2ccccc2S(=O)(=O)c2cc(N3CCN(C(=O)c4ccccc4)CC3)ccc21	u	-12	-14%	u	40µM*
COc1ccccc1CNc1nc(-c2ccccc2OC)nc2ccccc12	x	x	x	x	-28%
CC(=O)c1ccc(N2CCN(S(=O)(=O)c3cc(-c4onc(C)c4C)ccc3C)CC2)cc1	x	-67*	u	u	u
COc1ccc(C(CNC(=O)c2cccc(S(=O)(=O)Nc3ccc(F)cc3)c2)N2CCCCC2)cc1 (centres undefined)	5µM*	-5	x	x	1%
CCCCOc1ccc(CNn2c(C)nc3ccccc3c2=O)cc1	10µM*	u	-5%	-4%	u
CCOc1ccccc1NC(=O)C1CCCN(S(=O)(=O)c2ccc(-n3cnnn3)cc2)C1 (centres undefined)	-3%	5	i	-13%	-22%
CN(C)/C=C/C(=O)c1ccc(N2CCN(c3ncc(C(F)(F)F)cc3Cl)CC2)cc1	u	-108*	x	-20%	25µM*
O=C(c1ccccc1Br)N1CCCC(c2nc(-c3cccs3)no2)C1 (centres undefined)	u	-89*	x	x	-5%
CC1CCN(c2cc3c(cc2F)c(=O)c(S(=O)(=O)c2cccc(Cl)c2)cn3Cc2ccccc2)CC1	x	51	i	-10%	1%
CCNC(=O)C1CCCN(Cc2ccc(OCc3ccccc3)cc2)CC1 (centres undefined)	x	-64*	1%	1%	6%
Cc1ccc(C)c(N=Nc2ccc(O)c3ncccc23)c1	6.3µM*	-84*	x	x	u
CCN1C(=O)C(=Cc2cccc(OC)c2Oc2ccc([N+](=O)[O-])cc2[N+](=O)[O-])SC1=S	4%	-6	u	-25%	13µM*
CC(=O)N1CCN(CCS(=O)(=O)c2ccc(Br)cc2)CC1	19%	-23	18µM*	u	-21%
CCOC(=O)c1ccc(NC(=O)CSc2nc3c(cc2C#N)N2CCC3CC2)cc1	x	6	-14%	-12%	13µM*
Cc1ccc(CNC(=O)c2ccc(CSCc3ccccc3Cl)o2)cc1	x	1	9%	5%	1%
CC(C)CC(=O)/C=C/n1c(=S)oc2ccccc21	14µM*	57	-11%	-3%	u
CCC(=O)Nc1cccc(-n2nnnc2SCC(=O)c2ccc(C)c(C)c2)c1	11µM*	-7	i	-10%	u
COc1ccc(C(=O)Nc2nc3ccccc3[nH]2)cc1OC	-16%	119	x	x	21%

Screening data as filed in PubChem.
